Sampled rows, rich in hits. Any-hit rate of the full collection: about 19%.
HT1080 IDH1KD tx – qHTS for induction of synthetic lethality in tumor cells producing 2HG: qHTS for the HT-1080-IDH1KD cell line; AID 686971, 2013; HT-1080 IDH1 knockdown viability, ATP luminescence, 48 h; Potency, µM (highest dose often 46.1 µM), usual class: cytotoxic; actives 2% (n = 360,000)
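Using the IDH1-knockdown HT-1080 line run in the same batch and compound series as the NT line, viability after 48 h at 37 °C was determined by CellTiter-Glo luminescence and expressed as % activity.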
DT40 TDP1 no CPT – qHTS for Inhibitors of human tyrosyl-DNA phosphodiesterase 1 (TDP1): qHTS in cells in absence of CPT; DT40 Tdp1-/- hTDP1 cells, no CPT, ATP luminescence, 48 h; actives 15% (n = 420,000); AID 686978, 2013; Potency, µM (top dose mostly 46.2 µM), most hits filed as inhibitors; note: nearly all actives have a fitted effect of over 55% in size
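Cells were dispensed at 400 per well, compounds added by pin tool, plates incubated ≥48 hr at 37 °C, then CellTiter-Glo added for 30 min at room temperature before luminescence reading. Line: DT40 Tdp1-/- complemented with hTDP1; camptothecin omitted.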
IL1B secr inh – qHTS for Inhibitors of Inflammasome Signaling: IL-1-beta AlphaLISA Primary Screen; AID 743279, 2014; THP-1 LPS/ATP IL-1B secretion, AlphaLISA, 16 h; active compounds read low; actives 4.7% (n = 360,000); activity change, % at 57.5 µM; in the data active = activity change below about -50%; inconclusive = mostly about -30% to -49%
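THP-1 cells pretreated 1 hr with compounds (up to 57.5 uM final), then stimulated with LPS (250 ng/mL final) plus ATP (1.25 mM final); secreted IL-1B measured by AlphaLISA after 16 hr, decreased signal indicating inhibition.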
DT40 TDP1 CPT – qHTS for Inhibitors of human tyrosyl-DNA phosphodiesterase 1 (TDP1): qHTS in cells in presence of CPT | chicken DT40 Tdp1-/-;hTDP1 cells + 20 nM CPT, ATP luminescence, 48 h | Potency, µM (top dose mostly 46.2 µM), most hits filed as inhibitors | actives 12% (n = 420,000); note: nearly all actives have a fitted effect of over 55% in size
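Chicken DT40 Tdp1-/- cells stably complemented with human TDP1 were seeded at 400 cells/well in medium containing 20 nM camptothecin, exposed to pin-transferred compounds, and grown at 37 °C for at least 48 hr. Viability was read as ATP luminescence.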
HT1080NT lethal – qHTS for induction of synthetic lethality in tumor cells producing 2HG: qHTS for the HT-1080-NT fibrosarcoma cell line | HT-1080-NT fibrosarcoma viability, CellTiter-Glo ATP luminescence, 48 h | Potency, µM (titrated, usually from 46.1 µM), most hits filed as cytotoxic | actives 1.6% (n = 360,000) | AID 686970, 2013;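 note: NT is the 2HG producing partner of a matched IDH1 knockdown line; nearly all actives have a fitted effect of over 55% in size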
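Viability by CellTiter-Glo luminescence after 48 h compound exposure at 37C of HT-1080-NT cells (750/well, RPMI, 5% FBS). % activity scaled between DMSO wells and medium-only wells, then curve-fitted and categorized by curve class.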
Numbers stand for hits; n = inactive; u = inconclusive; x = no result given; [ ] = dose if it differs, or a comment. Unless noted, calls come from the whole dose curve; as a rule, active = well fitted curve in the direction sought with a large enough effect; inconclusive = small, poorly fitted or top-dose-only effect, or another doubt; inactive = no such curve, though single readings can be large; an effect the other way counts as inactive or inconclusive.

SMILES | HT1080 IDH1KD tx | DT40 TDP1 no CPT | IL1B secr inh | DT40 TDP1 CPT | HT1080NT lethal
Cc1cc(C)n(C(=O)Cn2nc([N+](=O)[O-])c(Br)c2C)n1 | n | n | n | n | n
Cc1n[nH]c(C)c1S(=O)(=O)N1CCCC(C(=O)NC2CCCc3ccccc32)C1 (configuration not stated) | n | 18µM | n | 21µM | n
COc1ccc(CC(N)c2csc(NC(=O)C(c3ccccc3)c3ccccc3)n2)cc1 (configuration not stated) | 21µM | 6.5µM | -52 | 18µM | u
CCOc1ccc(CC(=O)OCn2nnc3ccccc3c2=O)cc1 | n | n | n | n | n
COc1ccc(OC)c(C2C=C(c3ccc(C)c(C)c3)Nc3nnnn32)c1 (configuration not stated) | u | 2.31µM | n | 4.61µM | u
Cc1ccc(S(=O)(=O)N2CCC(C(=O)N3CCC3)CC2)cc1 | n | n | n | u | n
COc1ccc(C2C(C#N)=C(N)Oc3cc(C)n(Cc4ccncc4)c(=O)c32)cc1 (configuration not stated) | n | 2.1µM | n | 4.6µM | n
Cc1ccc(OCC(=O)Nc2ccc(S(=O)(=O)Nc3cc(C)on3)cc2)c(Br)c1 | x | n | x | n | x
O=C(OCC(=O)N1CCc2ccccc2C1)c1cccc([N+](=O)[O-])c1 | n | n | n | n | n
CCn1c2ccccc2c2nnc(SC3CCOC3=O)nc21 (configuration not stated) | n | n | x | n | n
COc1ccccc1NC(=O)C1CCCN(S(=O)(=O)c2ccc(-n3cnnn3)cc2)C1 (configuration not stated) | n | n | n | n | n
CCC1CCCCN1CCCNC(=O)c1ccc(/C=C2/Sc3ccccc3NC2=O)cc1 (configuration not stated) | n | 3.7µM | n | u | u
CCc1ccc2[nH]c(=O)c(CN(Cc3cccnc3)Cc3nnnn3Cc3ccccc3)cc2c1 | x | 20µM | x | 11.2µM | x
c1ccc(CSc2ccc(-c3cccnc3)nn2)cc1 | n | u | n | n | n
CC(C)(C)C(=O)NNC(=O)c1cc2sccc2s1 | n | n | n | n | n
O=C(CSc1nnc(-c2ccc(F)cc2)o1)N1CCCC1 | n | n | n | n | n
C[C@H]1COc2c(C3(N)CC3)c(F)cc3c(=O)c(C(=O)O)cn1c23 | x | n | x | n | x
O=C(/C=C/c1ccc(Br)cc1)c1ccco1 | u | 16µM | -108 | 7.3µM | u
Cc1cccn2c(=O)c(/C=C(\C#N)C(=O)NC3CCS(=O)(=O)C3)c(N3CCC(C(N)=O)CC3)nc12 (configuration not stated) | n | n | n | n | n
C[C@@H](O[C@H]1OCCN(Cc2n[nH]c(=O)[nH]2)[C@H]1c1ccc(F)cc1)c1cc(C(F)(F)F)cc(C(F)(F)F)c1 | x | 21µM | x | 19µM | x
COCCNc1nc(NCC2CCCCC2)c2sc(-c3ccccc3)cc2n1 | 18µM | 8.2µM | -103 | 15µM | 18µM
COc1ccccc1NS(=O)(=O)c1cccc(NC(=O)c2nn(C)c(=O)c3ccccc23)c1 | n | 23.1µM | n | u | n
COc1ccc(Nc2nc(C)nc3c2oc2ccccc23)c(OC)c1 | 29.1µM | n | n | n | 18.4µM
COc1ccc(CC(N)c2csc(NC(=O)c3ccc(F)cc3)n2)cc1 (configuration not stated) | u | 23µM | -54 | u | 21µM
CC(c1ccon1)N(C)C(=O)c1cnn(-c2ncc3c(n2)-c2ccccc2CC3)c1C1CC1 (configuration not stated) | x | 16µM | x | n[9.04 µM] | x
SMILES | HT1080 IDH1KD tx | DT40 TDP1 no CPT | IL1B secr inh | DT40 TDP1 CPT | HT1080NT lethal
Cc1ccc(C(=O)N2CCN(c3ccc(C(F)(F)F)cn3)CC2)o1 | n | u | n | u | n
N=c1c(C(=O)NCc2ccccc2)cc2c(=O)n3ccccc3nc2n1Cc1ccco1 | n | u | u | u | n
CC(C)(C)c1ccc(C(=O)CS(=O)(=O)c2ccccc2)cc1 | n | 16.4µM | n | u | n
Cc1nc(=S)n(-c2ccccc2)[nH]1 | n | n | n | n | n
CC(C)c1ccc(NC(=O)c2cccc(Br)c2)cc1 | n | u | -52 | n | n
Cc1cccn2c(=O)c3cc(C(=O)NC(C)c4ccccc4)c(=N)n(CCCn4ccnc4)c3nc12 (configuration not stated) | u | u | -83 | u | u
COc1ccc(NC(=O)Cn2nnc3ccccc32)c([N+](=O)[O-])c1 | n | u | n | u | n
CCOC(=O)N1CCc2cc(OC)c(OC)c3c2c1cc1cc(OC)c(OC)cc13 | 16µM | 12µM | n | u | u
COc1ccc(NC(=O)COC(=O)c2ccc(O)cc2)c([N+](=O)[O-])c1 | n | n | n | n | n
C=CCN(C(=O)Nc1ccc(Cl)cc1)C1CC(=O)N(c2ccc(OC)cc2)C1=O (configuration not stated) | n | n | n | 23µM | n
Cc1cc(NC(=O)CCCSc2nc(-c3ccco3)cc(C(F)(F)F)n2)n(-c2ccccc2)n1 | u | 21µM | n | u | n
Cc1cccc(-n2c(SCc3nc(-c4ccccc4C)no3)nnc2-c2ccccc2)c1 | x | u | x | n | x
Cc1ccc2c(c1)c1c(c(=O)n(Cc3ccccc3)c(=O)n1CC(=O)NCc1ccccc1Cl)n2C | x | n | x | n | x
CCOc1ccc(/C=C/c2nc(C#N)c(N(C)C)o2)cc1 | x | 15µM | x | 16µM | x
COc1ccc(CCNc2ncnc3sc(C)cc23)cc1OC | n | 0.26µM | n | 0.58µM | u
Cc1ccc(-c2nc(CCNC(=O)c3ccc(C)c(C)c3)cs2)cc1 | x | 16µM | x | u | x
Nc1ccccc1O | 18µM | 16µM | n | u | 21µM
CCCCCCCC1c2c(c(C)c(C)oc2=O)Oc2c(C)c(C)oc(=O)c21 | n | n | n | u | n
